Each structure is given as a SMILES string. Values without a mark were called inactive. Inconclusive results are not listed. Active and inactive are the calls of the source. Unless noted, calls follow the shape of the dose curve; as a rule, active = well fitted curve in either direction with a large enough effect (not every such curve was filed as active); inconclusive = small, poorly fitted or top-dose-only effect, or another doubt; inactive = flat fitted curve, though single readings scatter.

The target of assay [1] is Lysosomal acid glucosylceramidase (Homo sapiens) (UniProt P04062). Nature of the assay: Glucocerebrosidase-p2 (AID 348; in the data active = potency below about 10 µM; also: potency is read from the fitted curve at half-maximal effect). As to conditions: purified GBA, blue fluorogenic substrate, 40 min. The essentials:
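Compounds titrated from 0.6 nM upwards against 0.2 nM enzyme in pH 5.9 citric acid/KH2PO4, taurocholate, tween-20; blue fluorogenic substrate 80 uM, 40 min room temperature, stopped and read Ex 365/Em 440 for AC50.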

Assay [2] can be described thus: AP1 Signaling Pathway (AID 357). Also: % is scaled to controls: 0 for no effect and ±100 for the full control effect. As to conditions: ME-180 AP-1-bla reporter, EGF-induced, beta-lactamase ratio, 5 h; at 7.69 µM (top of the series) unless noted. Summed up: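 ME-180 cells with beta-lactamase reporter under AP-1 response element, stimulated with EC50 EGF; compounds tested in titration series, 5 h at 37 °C. CCF4 substrate added 2.5 h at room temperature; 460/530 nm emission ratio gave %activity and AC50.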

Assay [3] is described as follows: NFAT Signaling Pathway (AID 444).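 Also: carbachol stimulus at about its EC50 of 1 µM final; % is scaled to controls: 0 for no effect and ±100 for the full control effect.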 As to conditions: Jurkat NFAT-bla M1, carbachol, beta-lactamase ratio, 5 h; at 7.69 µM (top of the series) unless noted. Summed up:
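Jurkat cells carrying an NFAT-driven β-lactamase reporter and co-transfected muscarinic M1 receptor were treated with compound plus carbachol (1 uM final, an EC50 level) for 5 h at 37 °C. CCF4 loading followed for 1 h at RT; 460/530 nm ratio gave %activity.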

A short description of assay [4]: Stat Signaling Pathway (AID 446).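 Also: ME-180 cervical cancer cells given 40 pM IL-6 alongside compound; SIE-controlled beta-lactamase reporter measured as 460/530 nm FRET emission ratio; % is scaled to controls: 0 for no effect and ±100 for the full control effect.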 As to conditions: ME-180 SIE beta-lactamase reporter, IL-6 stimulated, 5 h; at 7.69 µM (top of the series) unless noted. Summed up: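 Reporter line: ME-180 cervical carcinoma, SIE-beta-lactamase. Treatment: compound with 40 pM IL-6, 5 hrs, 37 C, in low-serum OPTI-MEM with 10 mM HEPES pH 7.3. Detection: 460/530 nm fluorescence.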

Assay [5] deals with Mitogen-activated protein kinase 10 (Mus musculus) (UniProt Q61831). Nature of the assay: JNK3 AlphaScreen Assay (AID 530).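 Also: kinase came from lysate of stimulated human HepG2 cells; signal reports phosphorylation of biotinylated GST-cJun 1-79 at Ser73 with 10 µM ATP; % is scaled to controls: 0 for no effect and ±100 for the full control effect.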 To be noted: JNK3 lysate, c-Jun phosphorylation; series mostly up to 57.1 µM. Summed up:
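JNK3 came from HepG2 lysates pre-activated with IL-1beta and TNF-alpha and phosphorylated biotinylated GST-cJun (1-79) at 10 uM ATP, pH 7.6, room temperature. Compounds were titrated. AlphaScreen signal used anti-phospho-cJun (Ser73) antibody.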
(In general: In Alpha technology, singlet oxygen from a donor bead excites a nearby acceptor bead.)

Assay [6] concerns the target 3',5'-cyclic-AMP phosphodiesterase 4B (Homo sapiens) (UniProt Q07343). Nature of the assay: qHTS Assay for Inhibitors of PDE-IV (AID 607; active = well fitted activation curve with a large enough effect in the main read-out, with a control signal flat, not every such curve was filed as active; also: % of control where 0% means no effect). To be noted: HEK293 ACTOne CNG channel cells, membrane potential fluorescence; series mostly up to 22.9 µM. Summed up:
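Cell-based read-out of cAMP via a modified cyclic nucleotide-gated channel and membrane potential dye (535/590 nm) in HEK293 cells expressing PDE4 endogenously. Compounds tested up to 22.9 uM final; 100 uM RO 20-1724 reference.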
(In general: In qHTS, concentration-response curves come from the screen itself.)

Assay [7] in a line: Primary qHTS for small molecule stabilizers of the endoplasmic reticulum resident proteome: Secreted ER Calcium Modulated Protein (SERCaMP) assay (AID 1508630; active = well fitted curve in the direction sought with a large enough effect; an effect the other way counts as inactive or inconclusive; also: % is scaled to controls: 0 for no effect and ±100 for the full control effect). To be noted: SH-SY5Y GLuc-SERCaMP (Gaussia luciferase released on ER calcium loss) secretion, thapsigargin, luminescence; series mostly up to 38.4 µM. Summed up:
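GLuc-SERCaMP-expressing SH-SY5Y cells, pretreated 16 h with compound, are challenged with thapsigargin to empty ER calcium stores; after 4 h, coelenterazine is added directly to the medium and luminescence is imaged.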

Assay [8] addresses Glucocorticoid receptor (Homo sapiens) (UniProt P04150). Nature of the assay: GR-GFP Redistribution (AID 450;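 active = compounds whose dose series gives a full or clear partial fitted curve of increased nuclear translocation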; also: potency is read from the fitted curve at half-maximal effect). To be noted: U2OS GR-GFP nuclear translocation, laser cytometry, 2 h.
The target is the same in assay [9]. Nature of the assay: GR-EFC Redistribution (AID 451; calls by dose curve; also: potency is read from the fitted curve at half-maximal effect). As to conditions: CHO-K1 GR-EFC translocation, beta-gal luminescence, 2 h. The essentials: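 CHO-K1 cells stably expressing nuclear-localized β-gal enzyme acceptor and GR fused C-terminally to the enzyme donor fragment; ligand-driven nuclear translocation restores β-gal by complementation. Compounds titrated up to 46 uM final, 2 h at 37 °C; luminescence read.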

A short description of assay [10]: Confirmation and Secondary Assay for Modulators of Hemoglobin Beta Chain Splicing at IVS2 654 locus (AID 910; active = well fitted curve in the direction sought with a large enough effect; an effect the other way counts as inactive or inconclusive;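 also: per-well total GFP intensity by laser scanning cytometry after 2-day treatment; % of control where 0% means no effect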). As to conditions: HeLa EGFP-654 splicing reporter, GFP fluorescence, 48 h; series mostly up to 38.3 µM. Summed up:
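HeLa cells stably carrying EGFP interrupted by mutant beta-globin IVS2-654 intron (CMV-driven) were treated with compound for 2 days at 37C; corrected splicing was scored as total peak GFP intensity per well (488 nm excitation, 500-520 nm emission).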

Assay [11] in a line: qHTS Assay for Identification of Small Molecule Agonists for Hypoxia Response Element Signaling Pathway (AID 914; active = well fitted activation curve with a large enough effect in the signal ratio, with a control signal flat, not every such curve was filed as active; the % refers to the signal ratio; also: % of control where 0% means no effect). To be noted: ME-180 (cervical carcinoma) HRE-bla reporter, beta-lactamase ratio, CoCl2, 17 h; activation: hits give high values. The essentials: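 qHTS titration; ME-180 HRE-bla cells; EC50 CoCl2 co-treatment, 17 h at 37 degrees Celsius; CCF4 dye, ex 405nm, em 460nm and 530nm; %Activity from ratio; AC50.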

Assay [12] addresses Ubiquitin carboxyl-terminal hydrolase 1 (Homo sapiens) (UniProt O94782). The assay can be described thus: Inhibitors of USP1/UAF1: Pilot qHTS (AID 504865; active = well fitted curve in the direction sought with a large enough effect; an effect the other way counts as inactive or inconclusive; also: potency is read from the fitted curve at half-maximal effect; nearly all actives have a fitted effect of over 35% in size). As to conditions: purified USP1/UAF1, Ub-rhodamine cleavage fluorescence; series mostly up to 54.9 µM. Summed up:
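Deubiquitinase activity followed as kinetic rhodamine fluorescence release from 150 nM Ub-Rho. 1 nM USP1/UAF1 with compound, after 15 min room-temperature preincubation, in HEPES pH 7.8 buffer containing TCEP, EDTA, BSA and Tween-20.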

Assay [13] deals with Cytochrome P450 3A4 (Homo sapiens) (UniProt P08684). The assay can be described thus: qHTS Assay for Activators of Cytochrome P450 3A4 (AID 885; active = well fitted curve in the direction sought with a large enough effect; an effect the other way counts as inactive or inconclusive; also: nearly all actives have a fitted effect of over 65% in size). To be noted: recombinant CYP3A4, Luciferin-PPXE luminescence, 60 min; series mostly up to 57.1 µM. The essentials: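 Signal was normalized against complete inhibition by 57 uM ketoconazole. The reaction used 20nM CYP3A4 with 25uM Luciferin-PPXE, 10-min compound preincubation and a 60-min NADPH-supported step at RT.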
Cytochrome P450 3A4 (Homo sapiens), sequence (P08684 whole entry, looked up): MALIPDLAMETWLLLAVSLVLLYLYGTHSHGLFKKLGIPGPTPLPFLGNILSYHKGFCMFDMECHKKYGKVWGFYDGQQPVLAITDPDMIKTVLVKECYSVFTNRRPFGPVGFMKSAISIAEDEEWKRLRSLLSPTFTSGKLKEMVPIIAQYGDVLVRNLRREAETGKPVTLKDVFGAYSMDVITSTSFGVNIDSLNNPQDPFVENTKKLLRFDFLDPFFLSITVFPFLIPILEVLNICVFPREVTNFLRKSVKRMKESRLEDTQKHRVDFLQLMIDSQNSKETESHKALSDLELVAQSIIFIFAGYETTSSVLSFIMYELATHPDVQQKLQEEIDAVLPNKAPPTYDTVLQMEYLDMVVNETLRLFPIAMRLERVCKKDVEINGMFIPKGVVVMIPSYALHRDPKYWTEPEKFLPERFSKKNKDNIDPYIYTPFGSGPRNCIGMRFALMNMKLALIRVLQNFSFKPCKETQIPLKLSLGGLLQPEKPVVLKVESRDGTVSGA

For assay [14] the target is unchanged. The assay can be described thus: qHTS Assay for Inhibitors and Substrates of Cytochrome P450 3A4 (AID 884; active = well fitted curve in the direction sought with a large enough effect; an effect the other way counts as inactive or inconclusive; also: potency is read from the fitted curve at half-maximal effect; nearly all actives have a fitted effect of over 50% in size). As to conditions: recombinant CYP3A4, Luciferin-PPXE luminescence; series mostly up to 57.1 µM. Summed up: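 20 nM human CYP3A4 with 25 uM Luciferin-PPXE (at KM) in 200 mM KPO4, preincubated 10 min with compound; NADPH regeneration started a 60 min RT reaction. Luciferin detected by luminescence, normalized to 57 uM ketoconazole as full inhibition.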

The target in assay [15] is Cytochrome P450 2C19 (Homo sapiens) (UniProt P33261). The assay can be described thus: qHTS Assay for Inhibitors and Substrates of Cytochrome P450 2C19 (AID 899; active = well fitted curve in the direction sought with a large enough effect; an effect the other way counts as inactive or inconclusive; also: nearly all actives have a fitted effect of over 60% in size; also: potency is read from the fitted curve at half-maximal effect). To be noted: recombinant CYP2C19, luciferin-H EGE luminescence; series mostly up to 57.1 µM. The essentials:
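NADPH-dependent conversion of Luciferin-H EGE (10uM, at KM) by 5nM enzyme in 50mM KPO4, 60 min at 37C following 10 min compound preincubation. Stopped with luciferin detection buffer; luminescence read after 20 min.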

3',5'-cyclic-AMP phosphodiesterase 4B (Homo sapiens), sequence (Q07343 whole entry, looked up): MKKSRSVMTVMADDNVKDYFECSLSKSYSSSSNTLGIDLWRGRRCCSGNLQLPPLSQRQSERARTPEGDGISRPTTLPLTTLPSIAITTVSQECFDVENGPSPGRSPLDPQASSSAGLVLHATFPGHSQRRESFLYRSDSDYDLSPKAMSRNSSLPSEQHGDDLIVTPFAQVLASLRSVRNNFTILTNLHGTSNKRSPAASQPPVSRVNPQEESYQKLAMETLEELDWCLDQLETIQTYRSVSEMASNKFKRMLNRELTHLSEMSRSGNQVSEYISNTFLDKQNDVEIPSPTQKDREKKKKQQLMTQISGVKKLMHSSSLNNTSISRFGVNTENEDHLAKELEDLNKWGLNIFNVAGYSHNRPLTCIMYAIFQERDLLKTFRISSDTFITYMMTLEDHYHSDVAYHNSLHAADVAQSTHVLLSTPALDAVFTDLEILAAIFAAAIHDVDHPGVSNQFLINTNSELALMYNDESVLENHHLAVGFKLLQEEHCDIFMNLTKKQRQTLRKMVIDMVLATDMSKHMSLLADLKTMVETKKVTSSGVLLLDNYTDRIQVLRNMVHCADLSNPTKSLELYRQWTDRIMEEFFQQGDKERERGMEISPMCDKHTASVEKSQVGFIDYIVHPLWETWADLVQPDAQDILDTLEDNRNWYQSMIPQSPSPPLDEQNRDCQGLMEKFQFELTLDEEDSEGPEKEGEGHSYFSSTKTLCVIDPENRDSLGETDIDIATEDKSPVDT
Glucocorticoid receptor (Homo sapiens), sequence (P04150 whole entry, looked up, the tested form may be a part): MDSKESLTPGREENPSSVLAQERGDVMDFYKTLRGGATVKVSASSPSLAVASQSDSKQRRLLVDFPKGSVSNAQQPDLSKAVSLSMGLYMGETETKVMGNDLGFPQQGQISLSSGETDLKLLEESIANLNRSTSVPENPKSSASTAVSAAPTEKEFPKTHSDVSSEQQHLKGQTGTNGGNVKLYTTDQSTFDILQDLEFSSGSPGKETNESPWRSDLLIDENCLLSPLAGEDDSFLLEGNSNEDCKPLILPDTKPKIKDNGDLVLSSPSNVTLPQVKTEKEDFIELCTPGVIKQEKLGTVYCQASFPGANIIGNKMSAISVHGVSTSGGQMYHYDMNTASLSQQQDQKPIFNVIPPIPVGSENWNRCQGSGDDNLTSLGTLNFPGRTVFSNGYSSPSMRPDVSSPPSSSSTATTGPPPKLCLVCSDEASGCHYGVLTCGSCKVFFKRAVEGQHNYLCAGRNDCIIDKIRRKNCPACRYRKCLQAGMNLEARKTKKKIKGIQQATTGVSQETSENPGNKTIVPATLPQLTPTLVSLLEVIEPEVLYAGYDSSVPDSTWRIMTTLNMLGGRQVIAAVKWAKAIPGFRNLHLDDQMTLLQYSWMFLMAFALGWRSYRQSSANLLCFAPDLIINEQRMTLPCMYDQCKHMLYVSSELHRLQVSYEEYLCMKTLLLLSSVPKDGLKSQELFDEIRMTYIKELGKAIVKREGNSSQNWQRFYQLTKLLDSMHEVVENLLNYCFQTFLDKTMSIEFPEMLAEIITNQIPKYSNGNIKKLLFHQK
Lysosomal acid glucosylceramidase (Homo sapiens), sequence (P04062 whole entry, looked up): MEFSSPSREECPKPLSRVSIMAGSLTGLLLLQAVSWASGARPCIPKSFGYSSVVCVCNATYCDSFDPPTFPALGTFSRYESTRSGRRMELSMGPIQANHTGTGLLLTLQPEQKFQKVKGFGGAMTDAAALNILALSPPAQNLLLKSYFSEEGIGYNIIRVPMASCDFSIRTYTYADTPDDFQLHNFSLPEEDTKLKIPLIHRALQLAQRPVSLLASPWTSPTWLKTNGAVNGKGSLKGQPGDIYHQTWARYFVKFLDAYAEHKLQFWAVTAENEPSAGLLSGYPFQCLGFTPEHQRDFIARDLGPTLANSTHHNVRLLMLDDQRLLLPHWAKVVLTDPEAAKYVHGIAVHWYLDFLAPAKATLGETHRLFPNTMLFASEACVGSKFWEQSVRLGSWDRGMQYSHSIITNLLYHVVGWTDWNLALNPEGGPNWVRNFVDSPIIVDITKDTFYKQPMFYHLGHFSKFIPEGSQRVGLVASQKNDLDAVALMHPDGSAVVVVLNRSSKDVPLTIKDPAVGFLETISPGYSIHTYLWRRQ
Cytochrome P450 2C19 (Homo sapiens), sequence (P33261 whole entry, looked up): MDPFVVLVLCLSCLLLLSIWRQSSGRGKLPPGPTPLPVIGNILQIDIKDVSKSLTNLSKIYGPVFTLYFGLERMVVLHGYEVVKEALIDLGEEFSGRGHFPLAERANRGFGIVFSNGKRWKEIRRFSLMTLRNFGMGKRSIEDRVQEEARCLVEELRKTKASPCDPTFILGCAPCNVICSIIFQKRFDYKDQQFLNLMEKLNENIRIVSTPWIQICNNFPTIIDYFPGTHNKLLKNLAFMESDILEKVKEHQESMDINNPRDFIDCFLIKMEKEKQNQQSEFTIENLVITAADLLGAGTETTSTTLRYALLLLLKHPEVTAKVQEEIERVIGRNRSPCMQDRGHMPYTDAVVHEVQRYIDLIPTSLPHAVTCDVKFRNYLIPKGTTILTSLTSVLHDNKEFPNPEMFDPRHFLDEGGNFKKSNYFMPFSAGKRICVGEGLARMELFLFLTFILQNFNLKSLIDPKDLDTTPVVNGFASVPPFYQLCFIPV
Ubiquitin carboxyl-terminal hydrolase 1 (Homo sapiens), sequence (O94782 whole entry, looked up): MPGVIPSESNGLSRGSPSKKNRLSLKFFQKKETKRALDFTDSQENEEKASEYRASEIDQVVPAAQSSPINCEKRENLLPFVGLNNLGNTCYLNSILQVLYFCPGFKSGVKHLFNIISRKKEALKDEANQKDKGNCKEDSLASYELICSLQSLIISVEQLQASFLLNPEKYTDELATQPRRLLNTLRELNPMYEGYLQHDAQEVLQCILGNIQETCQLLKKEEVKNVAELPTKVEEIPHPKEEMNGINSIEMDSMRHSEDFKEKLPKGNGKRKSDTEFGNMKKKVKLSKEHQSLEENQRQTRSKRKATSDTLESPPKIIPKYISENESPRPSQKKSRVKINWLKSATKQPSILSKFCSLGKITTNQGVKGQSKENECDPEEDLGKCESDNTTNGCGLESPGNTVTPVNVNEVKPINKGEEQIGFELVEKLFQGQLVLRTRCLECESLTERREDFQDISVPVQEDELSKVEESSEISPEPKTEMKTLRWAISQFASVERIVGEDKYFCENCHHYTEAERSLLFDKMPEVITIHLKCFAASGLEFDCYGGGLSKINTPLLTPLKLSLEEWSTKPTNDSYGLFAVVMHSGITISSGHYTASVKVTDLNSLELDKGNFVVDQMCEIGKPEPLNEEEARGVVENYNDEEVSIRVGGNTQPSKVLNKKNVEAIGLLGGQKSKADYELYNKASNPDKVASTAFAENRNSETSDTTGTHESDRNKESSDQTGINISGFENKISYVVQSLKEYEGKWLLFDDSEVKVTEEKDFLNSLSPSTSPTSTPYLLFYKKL

As for `COc1ccc2[nH]cc(CCNc3cc(-c4c(C)noc4C)ncn3)c2c1`, in assay [1], the Potency is more than 11.4 µM. The activity change, negative = inhibition in assay [2] is 8.05%; in assay [3] it was 0.421%. In addition, in assay [4], the activity, negative = inhibition was -0.948%. Also, the Potency result in assay [5] and in assay [6] was “inactive” throughout. The result in assay [7] was inactive.
In the case of `Cc1cccc(CNc2cc(-c3ccccc3C)ncn2)c1`, the Potency was more than 11.4 µM in [1], more than 46 µM in [8], more than 46 µM in assay [9] and 44.7 µM (active) in assay [12]. The activity change, negative = inhibition in [2] was 13.4%. The activity, negative = inhibition in assay [4] was -8.32%. The Potency result in assay [5] and in assay [10] was “inactive” in each case. For the same compound, in assay [11], the activation is 16.7%. In addition, the outcome in assay [7] was inactive.
With `O=S(=O)(c1ccccc1)N1CCC2(CCN(c3ccccc3)CC2)CC1`, the Potency in assay [1] is more than 11.4 µM; in assay [9], more than 46 µM. The activity change, negative = inhibition is 6.91% in assay [2] and -1.26% in assay [3]. For the same compound, the activity, negative = inhibition in [4] was -14.2%. Also, the Potency result in assay [5], in assay [6] and in assay [13] was “inactive” each time. Besides, in assay [7], the outcome was inactive.
For `O=C(c1ccco1)N1CCC2(CCN(Cc3cc(C(F)(F)F)cc(C(F)(F)F)c3)CC2)CC1`, the Potency was more than 11.4 µM in assay [1] and more than 46 µM in [9]. The results for the activity change, negative = inhibition in [2] and in assay [3] were -1.98% and 2.65%, respectively. In addition, the activity, negative = inhibition in assay [4] was 0.499%. For the same compound, the Potency result in assay [5] and in assay [6] was “inactive” in each case. The activation in [11] was -7.14%. Besides, in assay [7], the result was inactive.
As to `Cn1cccc1C(=O)N1CCC[C@@]2(CCN(c3cccc(-c4ccccc4)c3)C2)C1`, the results for the Potency in assay [1], in assay [9] and in assay [14] were more than 11.4 µM, more than 46 µM and 7.94 µM (active), respectively. The activity change, negative = inhibition in [2] is -10.7%; in [3], -10.5%. Further, in [4], the activity, negative = inhibition was -14.4%. The Potency result in assay [13] was “inactive”. In assay [7], the outcome was inactive.
For the compound `O=C(Nc1ccccc1)N1CCCC2(CCN(C(=O)c3csnn3)CC2)C1`, the values for the Potency in assay [1] and in assay [9] were more than 11.4 µM and more than 46 µM, respectively. For the same compound, the figures for the activity change, negative = inhibition in assay [2] and in assay [3] were -9.89% and -7.97%, respectively. In addition, the activity, negative = inhibition in assay [4] was -7.07%. The Potency entry in assay [5], in assay [6] and in assay [13] was “inactive” each time. In assay [7], the outcome was inactive.
Consider `O=S(=O)(c1ccccc1)N1CCC2(CCCN(c3ccncc3)C2)CC1`, for which the Potency in assay [1] was more than 11.4 µM; in assay [9] it was more than 46 µM. In assay [2], the activity change, negative = inhibition is 22.1%. Moreover, in assay [4], the activity, negative = inhibition was 9.67%. Moreover, the Potency result in [5] and in assay [6] was “inactive” each time. Further, the outcome in assay [7] was inactive.
As to `COCC(=O)N1CCC[C@@]2(CCN(Cc3nccs3)C2)C1`, the Potency in assay [1] was more than 11.4 µM; in [9], more than 46 µM. Further, the activity change, negative = inhibition was -2.92% in assay [2] and 0.146% in assay [3]. Moreover, in [4], the activity, negative = inhibition was 4.7%. Besides, the Potency entry in assay [5], in [6] and in assay [13] was “inactive” each time. In addition, in assay [7], the result was inactive.
For `O=C(Nc1cccc(F)c1)N1CC2(CCN(C(=O)c3ccncc3)CC2)C1`, in assay [1], the Potency is more than 11.4 µM. For the same compound, the activity change, negative = inhibition in [2] is -11.4%; in assay [3], 9.26%. In addition, the activity, negative = inhibition in [4] is 1.8%. In addition, the Potency result in assay [5], in [6] and in assay [15] was “inactive” in each case. Moreover, in [7], the outcome was inactive.
As to `O=C(c1cnccn1)N1CCC2(CC1)CCN(c1cccc(-c3ccccc3)c1)CC2`, the Potency in assay [1] was more than 11.4 µM; in assay [9] it was more than 46 µM. Further, in assay [2], the activity change, negative = inhibition was -9.46%. The activity, negative = inhibition in assay [4] is -13.7%. Besides, the result in assay [7] was inactive.
As for `N#CCCn1c(=O)c(-c2cccs2)nc2cnc(Oc3ccccc3)nc21`, the figures for the Potency in assay [1], in assay [8] and in assay [9] were more than 11.4 µM, more than 9.22 µM and more than 46 µM, respectively. Besides, the activity change, negative = inhibition in assay [2] is 9.42%; in assay [3], 15.6%. Also, the Potency result in [5] and in assay [6] was “inactive” each time. The outcome in assay [7] was inactive.
With `O=C(c1cccc(F)c1)N1CCC2(CCCN(c3ccccc3)C2)CC1`, the Potency in [1] was more than 11.4 µM; in [9] it was more than 46 µM; in assay [15], 5.01 µM (active). Moreover, the activity change, negative = inhibition in assay [2] was -4.36%; in assay [3] it was -1.29%. Besides, the activity, negative = inhibition in assay [4] is -11.8%. The Potency result in [5], in [6] and in assay [13] was “inactive” each time. Moreover, in assay [11], the activation was -3.27%. In [7], the result was inactive.
Regarding `O=C(Nc1cccc(F)c1)N1CCCC2(CCN(C(=O)c3ccco3)CC2)C1`, the Potency was more than 11.4 µM in assay [1] and more than 46 µM in assay [9]. Also, the activity change, negative = inhibition in [2] was -8.03%. Further, the activity, negative = inhibition in assay [4] is 0.264%. For the same compound, the Potency result in assay [5] is “inactive”. For the same compound, in [7], the outcome was inactive.

Source of the values: PubChem BioAssay (NCATS).
